The nature of test [1]: yeast TOR pathway RPL19A-GFP modulators, primary screen, cell-based, S. cerevisiae, multiplex flow cytometry (AID 1862; in the data active = percent of DMSO control GFP below about 86%;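 also: lower values mimic rapamycin by blocking the RPL19A rise seen in DMSO cells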). The note with it: S. cerevisiae RPL19A-GFP strain, flow cytometry fluorescence, 3 h; at 10 µM; stronger effect = lower value.
A short description of test [2]: modulators of MEP2-GFP levels in yeast, primary screen, S. cerevisiae, multiplex flow cytometry (AID 1867;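 active = GFP response, as percent of the DMSO control, above the screen-wide mean plus 3 SD, about 139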;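 also: median GFP channel fluorescence of barcode-gated MEP2-GFP cells measured by flow cytometry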). The note with it: S. cerevisiae MEP2-GFP strain, 3 h, at 10 µM, stronger effect = higher value, 100% means same as DMSO wells.
A short description of test [3]: modulators of CIT2-GFP expression in yeast, primary screen, S. cerevisiae, GFP fusion, multiplex flow cytometry (AID 1870;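 active = percent response above a set limit, the screen-wide mean plus 3 SD, cut at about 130% in these data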;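 also: barcoded CIT2-GFP strain pooled with four other GFP strains with rapamycin as positive control; median GFP fluorescence per well over plate mean of DMSO wells so 100% = DMSO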). Particulars: 3 h, at 10 µM, stronger effect = higher value.
The nature of test [4]: modulators of LAP4-GFP expression in yeast, primary screen, S. cerevisiae, multiplex flow cytometry (AID 1873). The note with it: 3 h, at 10 µM, stronger effect = higher value. For orientation: Flow cytometry measures light scatter and fluorescence of single cells or particles in a stream.
A short description of test [5]: modulators of AGP1-GFP expression in yeast TOR pathway, primary screen, cell-based, multiplex flow cytometry, S. cerevisiae (AID 1887;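 active = GFP signal above the screen-wide mean plus 3 SD, that is over about 124.5% of the solvent control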;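 also: AGP1-GFP fusion strain of S. cerevisiae within a five-strain barcoded multiplex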). Particulars: 3 h, at 10 µM, stronger effect = higher value.
Test [6] is described as follows: inhibitors of CD8+ T cell-vesicle binding, pilot screen, LFA-1/ICAM-1 modulator project, MLPCN validation set, flow cytometry (AID 2523;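 active = response below a set limit, under 55% cells CD8-positive and vesicle-bound, and CD8 cells' 90th-percentile brightness under 279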;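 as to vesicle binding response: mean PE anti-B7-1 fluorescence of CD8+ cells relative to row control; 100% = QL9-loaded vesicles with DMSO vehicle in the same plate row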). The note with it: 2C mouse CD8+ T cells, at 7 µM, stronger effect = lower value; double positive events: measured here: CD8+/vesicle+ event percentage.
The target in test [7] is Integrin beta-1 (Homo sapiens) + Integrin alpha-4 (Homo sapiens) (UniProt P13612+P05556). In words: inhibition of HUTS-21 binding to VLA-4, pilot screen, VLA-4 allosteric modulator project, U937 cells, HUTS-21 mAb, flow cytometry, validation set (AID 2674;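 active = inhibition above 50%, about 3 SD of the validation set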;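 also: antibody binding induced by the VLA-4 ligand LDV present at three times its Kd; 0% = LDV ligand with antibody and no compound and 100% = antibody without LDV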). Particulars: HUTS-21 LIBS mAb binding, at 6.7 µM, stronger effect = higher value, binding induced by LDV ligand.
The nature of test [8]: superoxide lowering in aged yeast cells, pilot screen, validation compound set (AID 2706;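 active = superoxide response below 65% of plate, a cut near 3 SD across the whole screen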;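 also: yeast exposed to compound for one week at 30 degrees C before staining; 100% = mean of all compound wells on the same plate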). Particulars: S. cerevisiae aging, superoxide DHE fluorescence; at 10 µM; stronger effect = lower value.
In test [9] the target is Beta-adrenergic receptor kinase 1 (Homo sapiens) (UniProt P25098). In words: GRK2 binders displacing RNA aptamer, biochemical, validation, human GRK2, bead flow cytometry (AID 488806;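 active = aptamer binding inhibition above 30%, about 3 SD of noise from non-fluorescent compounds; inactive = inhibition at or below 30%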). The note with it: bead-bound GRK2, FAM-aptamer displacement, at 10 µM, stronger effect = higher value.
The target in test [10] is Beta-2 adrenergic receptor (Homo sapiens) (UniProt P07550). In words: beta2AR agonists driving receptor internalization, pilot screen, cell-based, FAP fluorogen, flow cytometry, validation set (AID 504459;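 active = percent response above 42, roughly 3 SD of non-fluorescent test compounds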;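 also: agonist-driven loss of surface beta2AR via internalization measured by FAP dye flow cytometry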). Particulars: Am2.2-beta2AR cells, FAP surface receptor flow cytometry; at 10 µM; stronger effect = higher value.
Test [11] concerns the target AP-2 complex subunit beta (Homo sapiens) (UniProt P63010). In words: inhibitors of arrestin peptide binding to AP2, pilot screen, biochemical, validation set, GST-AP2 beads, flow cytometry (AID 504541;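 active = inhibition above 54%, about 3 SD of non-fluorescent compounds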;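 also: AP2 carries R879A mutation and is captured from E. coli lysate; bead-bound FITC arrestin peptide fluorescence measuring arrestin peptide binding to AP2; 0% = DMSO wells and 100% = excess unlabeled arrestin peptide control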). The note with it: FITC arrestin peptide, at 10 µM, stronger effect = higher value, AP2 beta2 appendage fragment, R879A mutant.
Test [12] in a line: yeast V-ATPase proton transport modulators, S. cerevisiae, pHLuorin, HTS validation (AID 504600; in the data active = response above about 15%;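 also: plate controls were DMSO for no effect and reference compound for full effect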). Particulars: S. cerevisiae pHLuorin cytosolic pH, at 10 µM, stronger effect = higher value.
Test [13] relates to anti-desmoglein-3 scFv antibody binding to human DSG3. In words: inhibitors of anti-DSG3 scFv binding to DSG3, pilot screen, biochemical, validation compound set, bead-based, flow cytometry (AID 588368;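 active = binding below the plate cutoff, the plate median minus 3 SD, with a reading above zero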;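 also: signal is the median channel fluorescence of bead-bound GFP antibody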). The note with it: Protein G beads, DSG3-Fc, scFv-GFP binding, at 10 µM, stronger effect = lower value.
The nature of test [14]: inhibitors of fungal efflux pumps CDR1, CDR2, MDR1, pilot screen, validation compound set, multiplex, phenotypic (AID 588506;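 active = efflux inhibition above 0.42, the validation set average plus 4 SD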;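 also: Nile Red retained in cells so higher fluorescence means more efflux inhibition; 0 = negative control wells and 1 = enniatin B 25 µM full block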). Particulars: S. cerevisiae pump-expressing triplex, Nile Red efflux flow cytometry; at 10 µM; stronger effect = higher value; the pumps come from Candida albicans.
The target of test [15] is ATP-binding cassette sub-family B member 6 (Homo sapiens) (UniProt Q9NP58). In words: ABCB6 transporter inhibitors, pilot screen, K562-ABCB6 cells, flow cytometry, validation set (AID 588550;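 active = inhibition above the screen-wide mean plus 3 SD, about 51%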;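 also: 0% = DMSO wells and 100% = benzethonium chloride 70 µM positive control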). Particulars: K562-ABCB6 porphyrin accumulation, 1 h, at 10 µM, stronger effect = higher value.
Test [16] is described as follows: promoters of myeloid differentiation in arrested cells, primary screen, cell-based, GFP/MAC1 double positive, flow cytometry, validation set (AID 588685;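 active = differentiation response of at least 50%, scaled between solvent and reference control, from cells with both markers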;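 also: compound exposure lasts four days before antibody staining and flow analysis; 0% = DMSO wells and 100% = 5 µM fulvestrant positive control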). Particulars: ER-HoxA9 marrow cells, stronger effect = higher value, normalized: vehicle 0, fulvestrant 100.

Inconclusive results are not listed. Activity calls are given as the source filed them.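 The calls were made as follows, unless noted: active = GFP signal, as percent of the solvent control, above the screen mean plus 3 SD, about 149; inconclusive = no reading because the compound's own fluorescence upset strain identification; inactive = the rest.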

Chain of Beta-adrenergic receptor kinase 1 (Homo sapiens) (P25098 whole entry, looked up): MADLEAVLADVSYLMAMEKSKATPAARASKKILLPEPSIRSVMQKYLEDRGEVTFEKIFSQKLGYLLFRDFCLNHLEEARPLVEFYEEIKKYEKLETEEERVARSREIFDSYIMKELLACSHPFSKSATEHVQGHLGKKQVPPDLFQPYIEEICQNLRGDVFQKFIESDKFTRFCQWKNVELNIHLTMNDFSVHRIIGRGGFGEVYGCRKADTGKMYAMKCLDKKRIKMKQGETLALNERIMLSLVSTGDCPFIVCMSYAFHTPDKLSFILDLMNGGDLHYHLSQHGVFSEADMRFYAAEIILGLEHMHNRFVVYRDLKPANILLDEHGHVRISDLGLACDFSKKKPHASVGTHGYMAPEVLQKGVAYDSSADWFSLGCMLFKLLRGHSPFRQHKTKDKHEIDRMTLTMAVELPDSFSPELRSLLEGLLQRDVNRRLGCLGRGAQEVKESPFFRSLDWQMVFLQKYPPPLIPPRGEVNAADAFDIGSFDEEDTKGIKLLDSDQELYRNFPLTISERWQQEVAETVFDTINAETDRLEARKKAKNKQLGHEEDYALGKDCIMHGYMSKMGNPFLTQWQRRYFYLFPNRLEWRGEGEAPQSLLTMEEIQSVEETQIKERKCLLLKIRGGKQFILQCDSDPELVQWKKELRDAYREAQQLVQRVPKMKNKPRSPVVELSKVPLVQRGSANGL
Chain of ATP-binding cassette sub-family B member 6 (Homo sapiens) (Q9NP58 whole entry, looked up): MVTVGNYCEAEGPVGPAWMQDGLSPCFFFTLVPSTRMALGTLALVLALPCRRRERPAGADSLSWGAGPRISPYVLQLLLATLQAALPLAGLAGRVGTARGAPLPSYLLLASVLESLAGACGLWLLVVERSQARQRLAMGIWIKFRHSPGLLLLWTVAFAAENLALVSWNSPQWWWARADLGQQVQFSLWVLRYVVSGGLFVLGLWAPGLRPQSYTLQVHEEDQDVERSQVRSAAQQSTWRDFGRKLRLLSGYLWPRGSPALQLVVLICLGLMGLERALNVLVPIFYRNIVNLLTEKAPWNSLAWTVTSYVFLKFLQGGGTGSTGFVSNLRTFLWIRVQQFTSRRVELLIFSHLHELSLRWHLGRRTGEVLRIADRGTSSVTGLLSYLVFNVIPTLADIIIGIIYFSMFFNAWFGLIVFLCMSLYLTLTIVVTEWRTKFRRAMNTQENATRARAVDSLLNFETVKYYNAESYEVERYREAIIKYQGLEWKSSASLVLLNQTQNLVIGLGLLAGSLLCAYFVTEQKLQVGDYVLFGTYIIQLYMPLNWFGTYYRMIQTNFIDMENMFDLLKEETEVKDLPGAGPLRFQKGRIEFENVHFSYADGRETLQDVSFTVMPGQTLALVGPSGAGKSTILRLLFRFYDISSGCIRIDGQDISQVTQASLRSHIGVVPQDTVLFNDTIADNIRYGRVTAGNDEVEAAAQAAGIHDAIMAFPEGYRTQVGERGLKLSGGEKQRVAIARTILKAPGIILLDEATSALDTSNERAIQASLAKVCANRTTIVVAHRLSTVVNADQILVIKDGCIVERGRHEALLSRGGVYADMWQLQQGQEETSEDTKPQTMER
Chain of Integrin beta-1 (Homo sapiens) + Integrin alpha-4 (Homo sapiens) (P05556 whole entry, looked up): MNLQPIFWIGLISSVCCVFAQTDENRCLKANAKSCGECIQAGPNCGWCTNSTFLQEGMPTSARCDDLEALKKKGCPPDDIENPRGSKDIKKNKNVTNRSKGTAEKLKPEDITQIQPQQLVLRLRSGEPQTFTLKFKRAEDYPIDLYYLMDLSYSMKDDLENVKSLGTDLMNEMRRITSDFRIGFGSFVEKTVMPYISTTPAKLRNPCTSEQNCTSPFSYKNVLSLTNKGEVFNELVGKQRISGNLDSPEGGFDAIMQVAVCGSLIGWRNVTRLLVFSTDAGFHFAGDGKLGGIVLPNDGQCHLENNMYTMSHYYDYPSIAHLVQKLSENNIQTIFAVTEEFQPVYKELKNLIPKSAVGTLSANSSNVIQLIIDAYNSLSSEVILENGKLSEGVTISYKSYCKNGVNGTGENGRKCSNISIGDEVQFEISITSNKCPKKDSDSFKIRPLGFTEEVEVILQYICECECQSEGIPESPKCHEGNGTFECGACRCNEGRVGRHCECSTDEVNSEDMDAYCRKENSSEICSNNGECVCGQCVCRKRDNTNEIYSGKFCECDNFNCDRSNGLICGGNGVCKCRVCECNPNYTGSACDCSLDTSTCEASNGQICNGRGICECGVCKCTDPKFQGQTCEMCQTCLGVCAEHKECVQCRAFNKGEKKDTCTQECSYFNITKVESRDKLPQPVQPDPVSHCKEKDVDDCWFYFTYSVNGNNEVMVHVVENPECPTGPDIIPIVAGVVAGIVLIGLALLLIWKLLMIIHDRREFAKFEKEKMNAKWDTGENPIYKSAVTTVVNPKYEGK
Chain of Integrin beta-1 (Homo sapiens) + Integrin alpha-4 (Homo sapiens) (P13612 whole entry, looked up): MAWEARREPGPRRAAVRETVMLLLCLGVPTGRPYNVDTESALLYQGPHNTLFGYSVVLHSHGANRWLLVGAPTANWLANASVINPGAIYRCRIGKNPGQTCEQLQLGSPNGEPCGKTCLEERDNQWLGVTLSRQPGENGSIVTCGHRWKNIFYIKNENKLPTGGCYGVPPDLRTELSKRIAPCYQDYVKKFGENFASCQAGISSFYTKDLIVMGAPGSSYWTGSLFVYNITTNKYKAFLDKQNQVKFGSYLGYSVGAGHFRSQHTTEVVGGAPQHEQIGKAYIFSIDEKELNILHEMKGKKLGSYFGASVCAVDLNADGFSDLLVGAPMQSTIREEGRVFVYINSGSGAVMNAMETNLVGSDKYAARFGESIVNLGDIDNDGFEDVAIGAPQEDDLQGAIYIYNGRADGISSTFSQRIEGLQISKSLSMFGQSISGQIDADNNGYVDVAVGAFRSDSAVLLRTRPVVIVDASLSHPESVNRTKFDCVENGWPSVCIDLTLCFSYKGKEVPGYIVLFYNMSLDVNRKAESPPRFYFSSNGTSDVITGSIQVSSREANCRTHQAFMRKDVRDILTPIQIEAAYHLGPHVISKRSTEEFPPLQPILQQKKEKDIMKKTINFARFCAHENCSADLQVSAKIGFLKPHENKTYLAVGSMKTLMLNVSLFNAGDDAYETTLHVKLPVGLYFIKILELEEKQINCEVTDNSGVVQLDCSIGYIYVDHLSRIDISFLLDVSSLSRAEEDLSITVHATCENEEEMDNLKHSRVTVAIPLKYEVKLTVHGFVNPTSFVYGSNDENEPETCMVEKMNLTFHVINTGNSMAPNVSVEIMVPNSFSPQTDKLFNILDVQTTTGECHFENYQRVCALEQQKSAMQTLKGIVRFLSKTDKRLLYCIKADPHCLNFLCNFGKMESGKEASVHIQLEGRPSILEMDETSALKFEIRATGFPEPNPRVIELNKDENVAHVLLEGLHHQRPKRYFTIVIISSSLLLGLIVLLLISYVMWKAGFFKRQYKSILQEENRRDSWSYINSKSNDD
Chain of Beta-2 adrenergic receptor (Homo sapiens) (P07550 whole entry, looked up): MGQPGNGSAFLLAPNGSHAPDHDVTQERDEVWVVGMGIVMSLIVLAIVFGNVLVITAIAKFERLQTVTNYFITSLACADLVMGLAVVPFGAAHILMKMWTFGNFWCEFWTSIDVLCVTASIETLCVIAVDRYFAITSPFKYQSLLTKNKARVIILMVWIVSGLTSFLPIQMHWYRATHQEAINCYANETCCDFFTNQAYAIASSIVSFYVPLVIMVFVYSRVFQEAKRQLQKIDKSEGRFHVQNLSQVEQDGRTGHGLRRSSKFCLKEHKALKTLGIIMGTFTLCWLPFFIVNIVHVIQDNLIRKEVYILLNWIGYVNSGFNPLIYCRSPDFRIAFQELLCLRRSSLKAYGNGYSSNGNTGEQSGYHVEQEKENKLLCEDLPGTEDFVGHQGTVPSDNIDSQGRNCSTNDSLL
Chain of AP-2 complex subunit beta (Homo sapiens) (P63010 whole entry, looked up, the tested form may be a part, one chain of several): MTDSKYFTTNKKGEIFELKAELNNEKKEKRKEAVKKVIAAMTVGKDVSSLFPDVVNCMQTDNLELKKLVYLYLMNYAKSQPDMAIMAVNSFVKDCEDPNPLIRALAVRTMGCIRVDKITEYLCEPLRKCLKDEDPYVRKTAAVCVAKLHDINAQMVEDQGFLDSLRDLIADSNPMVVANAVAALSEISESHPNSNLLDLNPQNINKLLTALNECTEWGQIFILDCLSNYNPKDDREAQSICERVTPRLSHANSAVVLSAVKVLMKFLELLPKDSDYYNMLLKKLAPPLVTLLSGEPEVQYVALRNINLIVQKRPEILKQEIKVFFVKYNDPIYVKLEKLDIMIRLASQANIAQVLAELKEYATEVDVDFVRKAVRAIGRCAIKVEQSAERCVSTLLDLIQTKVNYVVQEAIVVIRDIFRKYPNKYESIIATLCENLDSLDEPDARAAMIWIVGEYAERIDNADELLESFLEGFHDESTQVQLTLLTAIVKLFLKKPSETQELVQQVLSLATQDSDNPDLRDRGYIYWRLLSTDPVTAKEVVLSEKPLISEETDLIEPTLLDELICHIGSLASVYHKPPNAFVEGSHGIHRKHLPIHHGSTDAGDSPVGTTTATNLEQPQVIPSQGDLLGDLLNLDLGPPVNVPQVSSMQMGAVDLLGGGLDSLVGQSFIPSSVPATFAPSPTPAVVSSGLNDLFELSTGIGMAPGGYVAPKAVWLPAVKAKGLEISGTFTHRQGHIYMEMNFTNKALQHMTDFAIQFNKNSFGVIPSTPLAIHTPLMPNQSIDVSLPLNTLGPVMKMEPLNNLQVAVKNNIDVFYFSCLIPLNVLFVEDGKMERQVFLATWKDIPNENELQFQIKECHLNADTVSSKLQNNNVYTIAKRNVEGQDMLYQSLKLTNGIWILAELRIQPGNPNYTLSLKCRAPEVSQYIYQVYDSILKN

A word on the inhibition: it is the drop in the measured response relative to a control, in per cent. Turning to `CC(=O)N(CCC(Cc1ccccc1)c1ccco1)Cc1ccco1` (stereo not drawn), in test [1], the percent of DMSO control GFP was 88.7% (inactive). Besides, the GFP response vs DMSO was 145% (active) in test [2] and 77.6% (inactive) in test [4]. Besides, the percent response of DMSO control in test [3] is 104% (inactive). For the same compound, the GFP response, % of DMSO in test [5] was 77.1% (inactive). The compound further came in with a double positive events in [6] of 68.1%. The vesicle binding response in test [6] is 172% (inactive). Also, the inhibition in test [7] is -0.33% (inactive); in test [11] it was 13.6% (inactive); in [15], 5% (inactive). For the same compound, in test [8], the superoxide response (% of plate) was 96.2% (inactive). Further, the aptamer binding inhibition in [9] is 1% (inactive). The response was 5.89% (inactive) in test [10] and -4.34% (inactive) in test [12]. Moreover, the binding (% of control) in test [13] was 97.4% (inactive). In addition, the efflux inhibition (fraction of control) in [14] is -0.06 (inactive). For the same compound, in test [16], the differentiation response was -3.28% (inactive).
In the case of `O=C(O)c1ccc(N2C(=O)/C(=C\c3ccccc3)N=C2c2ccccc2)cc1`, the percent of DMSO control GFP in test [1] was 103% (inactive). The GFP response vs DMSO was 106% (inactive) in test [2] and 110% (inactive) in [4]. Besides, the percent response of DMSO control in [3] is 99.7% (inactive). Moreover, the GFP response, % of DMSO in [5] was 98% (inactive). For the same compound, the double positive events in [6] was found to be 58.6%. Also, in [6], the vesicle binding response is 120% (inactive). The inhibition in test [7] is -5.11% (inactive); in test [11], -10.8% (inactive); in test [15] it was -15% (inactive). Moreover, the superoxide response (% of plate) in test [8] was 111% (inactive). Further, the aptamer binding inhibition in test [9] was 2% (inactive). Also, the response was -17.4% (inactive) in [10] and -0.35% (inactive) in test [12]. In [13], the binding (% of control) was 98.1% (inactive). Further, the efflux inhibition (fraction of control) in test [14] is -0.2 (inactive). For the same compound, the differentiation response in test [16] is -0.18% (inactive).
In the case of `CC(C)C[C@H]1C(=O)N2CCC[C@H]2[C@]2(O)O[C@](NC(=O)[C@@H]3C=C4c5cccc6[nH]c(Br)c(c56)CC4N(C)C3)(C(C)C)C(=O)N12` (stereo partly drawn), the percent of DMSO control GFP in test [1] was 106% (inactive). The GFP response vs DMSO in [2] was 105% (inactive); in [4], 102% (inactive). Moreover, the percent response of DMSO control in test [3] is 99.7% (inactive). In test [5], the GFP response, % of DMSO is 104% (inactive). Further, the double positive events in test [6] came to 49.2%. For the same compound, in test [6], the vesicle binding response was 107% (inactive). The inhibition was -7.79% (inactive) in test [7], -3.14% (inactive) in test [11] and -91% (inactive) in test [15]. Besides, in test [8], the superoxide response (% of plate) was 97.8% (inactive). Also, the aptamer binding inhibition in [9] is 0% (inactive). For the same compound, the response in [10] was -5.85% (inactive); in test [12], 3.49% (inactive). Besides, the binding (% of control) in [13] was 99.8% (inactive). Also, the efflux inhibition (fraction of control) in test [14] is 0.58 (active). Further, the differentiation response in test [16] is 1.28% (inactive).
On to `CCn1c(/C=C/c2ccccc2)nc2ccccc2c1=O`, for which the percent of DMSO control GFP in test [1] was 98.8% (inactive). The GFP response vs DMSO in test [2] was 111% (inactive); in test [4], 122% (inactive). Besides, the percent response of DMSO control in test [3] was 78.7% (inactive). Also, in test [5], the GFP response, % of DMSO was 92.6% (inactive). Further, the double positive events in [6] was determined as 59.1%. The vesicle binding response in test [6] was 134% (inactive). The inhibition in test [7] is 7.76% (inactive); in test [11] it was -8.94% (inactive); in test [15] it was 7% (inactive). Besides, in test [8], the superoxide response (% of plate) is 102% (inactive). The aptamer binding inhibition in test [9] was 3% (inactive). In addition, the response is 18.5% (inactive) in [10] and 1.61% (inactive) in test [12]. The binding (% of control) in test [13] is 101% (inactive). Also, in test [14], the efflux inhibition (fraction of control) is 0.08 (inactive). Besides, the differentiation response in test [16] is 18.4% (inactive).
